From PubChem BioAssay AID1159580 (chemical genetic matrix, 2015)
Out of some 5,500 compounds screened, about 2,000 (36%) were called active. Another 18% or so got no clear call; they are omitted. Some of the results follow. Unmarked numbers belong to inactive results. Rule as the data show it: active = normalized growth mostly below about 0.91 (no sharp cut-off); inconclusive = no clear call, values can overlap the other calls; inactive = mostly above about 0.92.

Assay: chemical genetic growth profiling, strain panel (AID 1159580);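 also: tested at 20 µM; growth read once vehicle control cultures reached saturation at 30 °C; 1 = growth at the plate median or of vehicle wells; lower values mean less growth of the strain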
Settings: S. cerevisiae deletion strains, growth OD

In the case of `COc1ccccc1-c1cc(=O)c2cccc(OC)c2o1`, the normalized growth (locus YBR021W, strain FUR4, active compounds read low) is reported as 0.795 (active), the normalized growth (locus YBR229C, strain ROT2, active compounds read low) is reported as 0.972 and the normalized growth (locus YCL029C, strain bik1, active compounds read low) is reported as 0.987. For the same compound, the normalized growth (locus YDL035C, strain GPR1, active compounds read low) was 0.894, the normalized growth (locus YDL074C, strain BRE1, active compounds read low) was 0.824 and the normalized growth (locus YDL101C, strain DUN1, active compounds read low) was 0.909. The normalized growth (locus YDL134C, strain PPH21, active compounds read low) was 0.865 (active), the normalized growth (locus YDL185W, strain tfp1, active compounds read low) was 0.986 and the normalized growth (locus YDL192W, strain arf1, active compounds read low) was 0.867 (active). For the same compound, the normalized growth (locus YDR101C, strain arx1, active compounds read low) was 0.928, the normalized growth (locus YDR162C, strain NBP2, active compounds read low) was 0.857 and the normalized growth (locus YDR318W, strain mcm21, active compounds read low) was 0.915 (active). For the same compound, the normalized growth (locus YDR388W, active compounds read low) was 0.97, the normalized growth (locus YDR502C, strain sam2, active compounds read low) was 0.906 (active) and the normalized growth (locus YEL061C, strain CIN8, active compounds read low) was 0.902 (active). The normalized growth (locus YER110C, active compounds read low) was 1.01, the normalized growth (locus YER155C, strain BEM2, active compounds read low) was 0.93 and the normalized growth (locus YER167W, strain BCK2, active compounds read low) was 0.899 (active). The normalized growth (locus YGL078C, strain dbp3, active compounds read low) was 0.991, the normalized growth (locus YGL086W, strain mad1, active compounds read low) was 0.908 (active) and the normalized growth (locus YGL248W, strain PDE1, active compounds read low) was 0.865 (active). For the same compound, the normalized growth (locus YGR135W, strain pre9, active compounds read low) was 0.869 (active), the normalized growth (locus YGR229C, strain SMI1, active compounds read low) was 0.617 (active) and the normalized growth (locus YGR252W, strain gcn5, active compounds read low) was 0.714 (active). The normalized growth (locus YHR030C, strain SLT2, active compounds read low) was 0.753 (active), the normalized growth (locus YHR079C, strain IRE1 (second series), active compounds read low) was 0.993 and the normalized growth (locus YHR094C, strain hxt1, active compounds read low) was 1. For the same compound, the normalized growth (locus YHR129C, strain ARP1, active compounds read low) was 0.882 (active), the normalized growth (locus YHR200W, strain rpn10, active compounds read low) was 0.939 and the normalized growth (locus YIL066C, strain RNR3, active compounds read low) was 0.814 (active). The normalized growth (locus YIL073C, strain SPO22, active compounds read low) was 0.875, the normalized growth (locus YIL125W, strain kgd1, active compounds read low) was 0.989 and the normalized growth (locus YIR030C, strain dcg1, active compounds read low) was 0.977. For the same compound, the normalized growth (locus YJL095W, strain BCK1, active compounds read low) was 0.562 (active), the normalized growth (locus YJL134W, strain LCB3, active compounds read low) was 0.974 and the normalized growth (locus YJL168C, strain set2, active compounds read low) was 0.977. The normalized growth (locus YJL187C, strain SWE1 (second series), active compounds read low) was 0.885, the normalized growth (locus YJR043C, strain POL32, active compounds read low) was 0.864 and the normalized growth (locus YKL009W, strain mrt4, active compounds read low) was 0.978. The normalized growth (locus YKL068W, active compounds read low) was 0.998, the normalized growth (locus YKL085W, strain MDH1 (second series), active compounds read low) was 0.977 and the normalized growth (locus YKL085W, strain MDH1, active compounds read low) was 0.977. For the same compound, the normalized growth (locus YKL190W, strain CNB1, active compounds read low) was 0.938, the normalized growth (locus YKR001C, strain vps1, active compounds read low) was 0.855 (active) and the normalized growth (locus YLR039C, strain RIC1, active compounds read low) was 0.84. The normalized growth (locus YLR058C, strain SHM2, active compounds read low) was 0.911, the normalized growth (locus YLR102C, strain apc9, active compounds read low) was 1.01 and the normalized growth (locus YLR262C, strain YPT6, active compounds read low) was 0.855. For the same compound, the normalized growth (locus YLR268W, strain sec22, active compounds read low) was 0.924, the normalized growth (locus YLR330W, strain CHS5, active compounds read low) was 0.798 (active) and the normalized growth (locus YLR342W, strain FKS1 (second series), active compounds read low) was 0.732 (active). For the same compound, the normalized growth (locus YLR371W, strain rom2, active compounds read low) was 0.839 (active), the normalized growth (locus YLR418C, strain cdc73, active compounds read low) was 0.642 (active) and the normalized growth (locus YML016C, strain PPZ1, active compounds read low) was 0.956. For the same compound, the normalized growth (locus YML032C, strain rad52, active compounds read low) was 0.92, the normalized growth (locus YML124C, strain tub3, active compounds read low) was 0.972 and the normalized growth (locus YMR078C, strain ctf18, active compounds read low) was 0.986. The normalized growth (locus YMR223W, strain ubp8, active compounds read low) was 0.886 (active), the normalized growth (locus YMR307W, strain GAS1, active compounds read low) was 0.843 and the normalized growth (locus YNL067W, strain RPL9B, active compounds read low) was 0.896. The normalized growth (locus YNL153C, strain GIM3, active compounds read low) was 0.903, the normalized growth (locus YNL233W, strain BNI4, active compounds read low) was 0.795 (active) and the normalized growth (locus YNL250W, strain rad50, active compounds read low) was 0.997. For the same compound, the normalized growth (locus YNL271C, strain bni1, active compounds read low) was 0.983, the normalized growth (locus YNL298W, strain CLA4, active compounds read low) was 0.963 and the normalized growth (locus YNL307C, strain MCK1, active compounds read low) was 0.758 (active). The normalized growth (locus YNR052C, strain pop2, active compounds read low) was 0.964, the normalized growth (locus YOL012C, strain htz1) was 1.7 and the normalized growth (locus YOL147C, strain pex11, active compounds read low) was 0.924 (active). The normalized growth (locus YOR061W, strain CKA2, active compounds read low) was 0.976, the normalized growth (locus YOR069W, strain VPS5, active compounds read low) was 0.951 and the normalized growth (locus YOR136W, strain idh2, active compounds read low) was 0.992. The normalized growth (locus YOR144C, strain elg1, active compounds read low) was 0.967, the normalized growth (locus YOR184W, strain ser1, active compounds read low) was 0.758 (active) and the normalized growth (locus YOR316C, strain cot1, active compounds read low) was 0.991. It also gave a normalized growth (locus YPL055C, strain LGE1, active compounds read low) of 0.826, a normalized growth (locus YPR119W, strain clb2, active compounds read low) of 1 and a normalized growth (locus YPR141C, strain kar3, active compounds read low) of 1. It also gave a normalized growth (locus YPR163C, strain tif3, active compounds read low) of 0.924, a normalized growth (locus YPR167C, strain met16, active compounds read low) of 0.964 and a normalized growth (strain wtn01, active compounds read low) of 0.918.
